From PubChem BioAssay AID588342 (National Center for Advancing Translational Sciences (NCATS), 2011)
The campaign covered roughly 360,000 compounds. About 25,000 (6.9%) were called active. Not shown: some 9% with an inconclusive outcome. The call rests on the fitted dose curve; in most records, active means well fitted inhibition curve with a large enough effect; inconclusive means small, poorly fitted or top-dose-only effect; inactive means flat fitted curve, though single readings scatter. Shown is part of a subset that was picked to be rich in actives.

These compounds were tested against Luciferin 4-monooxygenase (Photinus pyralis) (UniProt P08659) (assay: qHTS profiling assay for firefly luciferase inhibitor/activator using purifed enzyme and Km concentrations of substrates (counterscreen for miR-21 project)). Conditions: purified FLuc, luminescence inhibition; series mostly up to 57.5 µM; activity change, negative = inhibition: at the top concentration.
Sequence of Luciferin 4-monooxygenase (Photinus pyralis) (P08659 whole entry, looked up): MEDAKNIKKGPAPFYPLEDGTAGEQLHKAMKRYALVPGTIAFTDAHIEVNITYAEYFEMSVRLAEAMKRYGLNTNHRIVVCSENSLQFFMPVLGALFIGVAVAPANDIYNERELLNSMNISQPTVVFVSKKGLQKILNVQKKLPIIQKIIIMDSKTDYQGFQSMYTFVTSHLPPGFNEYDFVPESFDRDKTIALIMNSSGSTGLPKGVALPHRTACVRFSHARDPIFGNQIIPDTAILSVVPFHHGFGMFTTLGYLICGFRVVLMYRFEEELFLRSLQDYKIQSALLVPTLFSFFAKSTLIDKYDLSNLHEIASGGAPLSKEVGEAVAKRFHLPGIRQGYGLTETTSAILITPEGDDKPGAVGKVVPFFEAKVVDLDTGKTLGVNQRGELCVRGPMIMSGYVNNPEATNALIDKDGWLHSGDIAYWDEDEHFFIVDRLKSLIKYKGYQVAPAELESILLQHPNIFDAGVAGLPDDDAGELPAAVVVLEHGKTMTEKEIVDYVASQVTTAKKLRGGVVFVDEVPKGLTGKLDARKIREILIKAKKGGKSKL
In short: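 Purified P. pyralis luciferase, 10 nM final, with Km-level 10 uM D-luciferin and 10 uM ATP in 50 mM Tris acetate pH 7.5, 10 mM Mg acetate, 0.01% Tween-20, 0.05% BSA; 6-point qHTS titration about 60 µM downward; luminescence read.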
Further: nearly all actives have a fitted effect of over 55% in size.
Potency means the concentration at half of the fitted maximal effect.
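Wherever activity change, negative = inhibition is given: plate controls were vehicle for no effect and reference inhibitor for full effect.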

Compound	activity change, negative = inhibition	Potency
CC1=NNC(=O)C1CCC(=O)N/N=C\c1ccc(Cl)c(Cl)c1 (stereo unspecified)	-6.92% (inactive)	–
CCOc1cccc(NC(=O)c2ccc(F)c(S(=O)(=O)N(CC)c3cccc(C)c3)c2)c1	-8.56% (inactive)	–
COc1cc(/C=N\Nc2nc(-c3cccs3)c(NC(C)=O)s2)ccc1O	–	7.57 µM (active)
CCOCCCn1c(SCC(=O)Nc2ccc(CC)cc2)nc2ccccc2c1=O	-1.15% (inactive)	–
CCn1nc(C)c(/C=N/NC(=O)Cc2ccc(Cl)cc2)c1C	–	15.1 µM (active)
CC1=NNC(=O)C1CCC(=O)N/N=C\c1cccc(Cl)c1 (stereo unspecified)	5.5% (inactive)	–
CC(C(=O)NC1CCCC1)N1CCN(S(=O)(=O)c2ccccc2Cl)CC1 (stereo unspecified)	-0.449% (inactive)	–
COc1ccccc1CNC(=O)C1CCN(S(C)(=O)=O)CC1	2.3% (inactive)	–
O=C(Nc1ccccc1Cl)Nc1cccc2cccnc12	–	12 µM (active)
O=C(Nc1ccccc1-c1ccccc1)c1cccs1	5.07% (inactive)	–
O=C(NC1(C(F)(F)F)N=C(c2ccccc2)N(C2CCCCC2)C1=O)c1ccccc1F (stereo unspecified)	-5.4% (inactive)	–
c1ccc(-c2cc(-c3nnc4sc(-c5ccccn5)nn34)[nH]n2)cc1	–	10.7 µM (active)
CCc1ccc(-c2cc3c(=O)n(CC(=O)NCCCN4CCN(Cc5ccccc5)CC4)nc(C)n3n2)cc1	–	8.49 µM (active)
COc1ccc(-n2nc3c(c2NC(=O)c2ccc(N4C(=O)CCC4=O)cc2)CSC3)cc1	3.03% (inactive)	–
COc1ccc(OC)c(NC(=O)c2cnn(-c3ccccc3Cl)c2NC(=O)c2ccco2)c1	5.56% (inactive)	–
COc1ccc(C(C)NC(=O)C23CC4CC(CC(C4)C2)C3)cc1 (stereo unspecified)	-0.288% (inactive)	–
Cc1c(-c2cccc(NC(=O)C(C)(C)C)c2)nc2ncccn12	-5.1% (inactive)	–
CCOc1ccccc1CNCc1c(C(=O)O)c(C)n(Cc2ccc(C)cc2)c1C	-2.11% (inactive)	–
Cn1c(=NC(=O)c2cnccn2)sc2ccccc21	–	4.78 µM (active)
Cc1cc(Br)ccc1NC(=O)Cn1cnc2sc(C)c(S(=O)(=O)N3CCN(C)CC3)c2c1=O	0.211% (inactive)	–
O=C(c1ccc(Cl)c(S(=O)(=O)N2CCCCC2)c1)N1CCCCCC1	-0.389% (inactive)	–
COc1cc(/C=N/NC(=O)c2ccoc2C)ccc1OCCN1CCCCC1	-1.73% (inactive)	–
Cc1nn(Cc2ccccc2)c(C)c1CNC(=O)c1ccc(F)c(S(=O)(=O)N2CCOCC2)c1	5.42% (inactive)	–
CCOc1ccc(CNC(=O)c2cccc(Nc3nc4ccccc4n4nnnc34)c2)cc1OC	0.0001% (inactive)	–
O=C(c1cnn(-c2ccc(F)cc2)c1-n1cccc1)N1CCN(c2ccc(F)cc2)CC1	-9.96% (inactive)	–
Cc1cc(C)c(SCCc2ccncc2)c(C)c1	4.66% (inactive)	–

Compound	activity change, negative = inhibition	Potency
COc1ccc(N(C)C(=O)C2CCN(S(=O)(=O)c3cc(Br)cc4c3N(C(C)=O)CC4)CC2)cc1	-2.94% (inactive)	–
C=C(C)CNc1cc(S(=O)(=O)N2CCOCC2)ccc1Oc1ccccc1	-9.91% (inactive)	–
O=C(CC(=O)N/N=C\c1cccc(Cl)c1Cl)NCc1ccccc1	-0.0161% (inactive)	–
CCCNC(=O)c1ccc(Cn2c(SCC(N)=O)nc3ccccc3c2=O)cc1	-0.682% (inactive)	–
O=c1c2cc(-c3ccccc3)sc2nc2n1N=C(c1cccs1)CS2	–	0.601 µM (active)
Cc1cccc(-n2ncc(C(=O)N3CCc4ccccc4C3)c2C2CCN(C(=O)OC(C)(C)C)CC2)c1	–	inactive
CCOc1ccc(NC(=O)COc2ccc(C(=O)N3CCC(C(N)=O)CC3)cc2OC)cc1	3.81% (inactive)	–
CCCn1nc(C(=O)OCc2nc(N)nc(Nc3ccccc3C)n2)c2ccccc2c1=O	-1.32% (inactive)	–
Cc1ccc(C)c(NC2=NCC(=O)N2c2ccc3c(c2)OCCO3)c1	-7.62% (inactive)	–
Cc1cc(C(=O)N/N=C\C(Br)=C\c2ccccc2)c(C)o1	–	8.49 µM (active)
O=C1CCCc2cc(S(=O)(=O)N3CCCC(C(=O)NCc4ccccc4)C3)ccc2N1 (stereo unspecified)	5.19% (inactive)	–
O=C(NCc1ccco1)c1nc(-c2ccccc2)n(-c2ccccc2)n1	3.28% (inactive)	–
COc1cc(OC)c(/C=N/NC(=O)c2ccc([N+](=O)[O-])cc2)cc1Br	-14.7% (inactive)	–
COCCNC(=O)c1ccccc1-c1nc(-c2ccccc2Cl)no1	–	12 µM (active)
COc1cccc(-c2nnc(NC(=O)c3ccc(S(=O)(=O)N(CC(C)C)CC(C)C)cc3)o2)c1	2.84% (inactive)	–
C1=C(CCNc2ncnc3c2cnn3-c2ccccc2)CCCC1	–	3.38 µM (active)
Cc1cc(-n2nc(C)cc2C)n2ncc(-c3ccccc3)c2n1	-12.2% (inactive)	–
COc1ccc(CCNC(=O)c2cnc(Cl)c(Cl)c2)cc1	-8.36% (inactive)	–
CC(=O)Nc1ccc(NC(=O)CSc2nnnn2C2CCCCC2)cc1	1.81% (inactive)	–
Nc1nonc1-n1nnc(C(=O)N/N=C/c2c[nH]c3ccccc23)c1-c1ccccc1	-1.39% (inactive)	–
COc1ccc2c(c1)CCc1cn3ncc(C#N)c3nc1-2	3.08% (inactive)	–
CC(C)[C@H](NC(=O)c1ccc(F)cc1)C(=O)OCC(=O)NC(=O)c1cccn1C	0.441% (inactive)	–
COc1ccc(S(=O)(=O)NCC(c2ccc(N(C)C)cc2)N2CCCC2)cc1 (stereo unspecified)	-3.23% (inactive)	–
Cc1ccccc1CNC(=O)Cn1c(C)c2cnn(-c3ccccc3)c(=O)c2c1C	1.72% (inactive)	–
CCCCN1C(=O)CC(N2CCOCC2)C1=O (stereo unspecified)	-0.0203% (inactive)	–
CC(C)c1cc(C(=O)N/N=C/c2ccoc2)c(O)c(C(C)C)c1	5.96% (inactive)	–

Compound	activity change, negative = inhibition	Potency
COc1ccc2[nH]c(C(=O)N/N=C/c3cc(OC)c(OC)c(OC)c3)cc2c1	–	12 µM (active)
COc1ccc(C(=O)CCC(=O)Nc2cccnc2)c(OC)c1	-7.14% (inactive)	–
COc1ccccc1N1CCN(/N=C\C(Br)=C\c2ccccc2)CC1	–	16.9 µM (active)
C#CCSc1nnc(-c2sc3ccccc3c2Cl)o1	–	5.36 µM (active)
CC(NC(=O)c1cccc(S(=O)(=O)N2CCc3ccccc3C2)c1)c1ccco1 (stereo unspecified)	2.97% (inactive)	–
CCOC(=O)c1c(NC(=O)/C=C/c2ccc(OC)cc2)sc2c1CCC(C)C2 (stereo unspecified)	-4.98% (inactive)	–
O=C(Cn1cnc([N+](=O)[O-])n1)NCCc1ccccc1	6.43% (inactive)	–
COC(=O)c1ccc(NC(=O)CCc2c(C)nc3c(c(C)nn3-c3ccc(C)cc3)c2C)cc1	-4.68% (inactive)	–
O=C(Nc1ccccc1)C1CCN(C(=O)c2ccc(Br)cc2)CC1	3.48% (inactive)	–
O=C(Cn1[nH]c(=O)c2ccccc2c1=O)Nc1cccc(-c2nnc3n2CCCCC3)c1	-0.0091% (inactive)	–
C/C(=N\NC(=O)CCn1nc(C)cc1C)C(C)(C)C	-0.213% (inactive)	–
Cc1ccc(C)c(N2CCN(C(=O)Cn3ncc4c(=O)oc5ccc(C)cc5c43)CC2)c1	2.16% (inactive)	–
O=C(COC(=O)CCCN1C(=O)c2cccc3cccc(c23)C1=O)NC1CCS(=O)(=O)C1 (stereo unspecified)	1.69% (inactive)	–
CCOc1ccc(OCC(=O)OC(C)C(=O)NC2CCCCC2C)cc1 (stereo unspecified)	-0.597% (inactive)	–
Cc1cnc(NC(=O)CSc2nnc(C)s2)s1	1.36% (inactive)	–
Cc1c(NC(=O)c2cccnc2)c(=O)n(-c2ccccc2)n1C	0.783% (inactive)	–
COc1ccc(NC(=O)N2CCCC2C(=O)NCc2ccccc2Cl)cc1 (stereo unspecified)	-4.96% (inactive)	–
O=C(NCc1ccco1)c1nn2cccnc2c1Cl	-9.49% (inactive)	–
Cc1ccc(-c2cc(N)n(Cc3cccc(Cl)c3)n2)cc1	-7.16% (inactive)	–
C/C(N)=C(/C#N)C(=O)COC(=O)c1cc(-c2ccc(C)cc2)nc2ccccc12	–	9.53 µM (active)
O=C(O)C1=NN(c2c(F)c(F)cc(F)c2F)C(=O)CC1	-0.487% (inactive)	–
COc1ccc(S(=O)(=O)N2CCOC23CCN(S(=O)(=O)c2ccc([N+](=O)[O-])cc2)CC3)cc1	6.4% (inactive)	–
Cc1ccc(-c2nc(S(=O)(=O)c3ccc(C)cc3)c(N3CCCCCC3)o2)cc1	-8.52% (inactive)	–
Cc1ccccc1C(=O)N(Cc1ccc(N(C)C)cc1)CC1CCCO1 (stereo unspecified)	0.652% (inactive)	–
O=C(NCc1ccccc1)C(=O)NCC(c1ccco1)S(=O)(=O)c1ccc(Cl)cc1 (stereo unspecified)	-1.18% (inactive)	–
CCOc1ccc(C(NC(=O)c2cc(OC)c(OC)c(OC)c2)c2cc(Cl)c3cccnc3c2O)cc1 (stereo unspecified)	-4.4% (inactive)	–

Compound	activity change, negative = inhibition	Potency
CCC1CCCCN1S(=O)(=O)Cc1ccccc1Cl (stereo unspecified)	-1.4% (inactive)	–
CC(C)C(C)NC(=O)COc1nc2ccccc2nc1N(C)C1CCCCC1 (stereo unspecified)	0.505% (inactive)	–
O=C(Nc1cccc(OCC(=O)N2CCOCC2)c1)C1CCCCC1	0.505% (inactive)	–
CCCn1nnnc1NC(=O)COc1ccc(Cl)cc1C	-1.34% (inactive)	–
O=C(COC(=O)CCc1nc2ccccc2c(=O)[nH]1)Nc1ccc(N2CCOCC2)cc1	2.6% (inactive)	–
C/C(=N\Nc1nc(N2CCOCC2)nc(N2CCOCC2)n1)c1ccc([N+](=O)[O-])cc1	-3.17% (inactive)	–
O=C(c1cn(-c2ccccc2)nc1-c1cccnc1)N1CCN(S(=O)(=O)c2ccccc2F)CC1	-17.1% (inactive)	–
COC(=O)CNS(=O)(=O)c1ccc(OC)cc1	-0.286% (inactive)	–
Cc1ccc(C)c(NC(=O)COC(=O)CSc2ccccc2)c1	6.9% (inactive)	–
Cn1c2c(c(=O)n(C)c1=O)C(c1cccc([N+](=O)[O-])c1)Nc1ccccc1O2 (stereo unspecified)	9.28% (inactive)	–
O=C(Nc1ccc(Cl)cn1)c1ccc2c(c1)OCCO2	–	1.35 µM (active)
CC(C)(C)C(=O)OCc1nc(-c2ccc(O)c(O)c2)cs1	–	4.26 µM (active)
Cc1cccn2c(=O)c(/C=C3\SC(=S)N(CC(C)C)C3=O)c(NCCCOC(C)C)nc12	1.38% (inactive)	–
CC(C(=O)NC1CCCCC1)N1C(=O)c2cccc3cccc1c23 (stereo unspecified)	-0.249% (inactive)	–
O=C(Nc1nc2ccc([N+](=O)[O-])cc2s1)c1ccncc1	–	1.07 µM (active)
O=C(NCc1ccccc1)C1CCN(S(=O)(=O)c2ccc3[nH]c(=O)ccc3c2)CC1	2.76% (inactive)	–
CCN1CCN(c2ncnc3c2cnn3-c2ccc(C)c(C)c2)CC1	–	9.53 µM (active)
O=C(Nc1cc(C(F)(F)F)ccc1Cl)c1cc2nc3c(c(C(F)(F)F)n2n1)CCCC3	–	2.69 µM (active)
CCOc1cccc(/C=C/c2ccc3ccccc3n2)c1OC(C)=O	–	7.57 µM (active)
O=C(NCCN1CCOCC1)c1cccc(S(=O)(=O)Nc2ccc(F)cc2)c1	3.82% (inactive)	–
Cc1cccn2c(=O)c(C(=O)NC(C)c3ccccc3)cnc12 (stereo unspecified)	-2.31% (inactive)	–
COc1ccc(/C=N/NC(=O)c2ccc3c(c2)OCCO3)c(OC)c1	–	9.53 µM (active)
CCN(c1cccc(C)c1)S(=O)(=O)c1ccc(-c2coc(C)n2)cc1	-0.211% (inactive)	–
